An excerpt weighted towards active compounds, which were near 2.7% of everything screened.
KDM5B inh – blocks human KDM5B histone demethylase activity | 220,000 tested, 2.6% active | AID 1347165 | Q9UGL1 | KDM5B demethylase, FDH-coupled NADH fluorescence (FDH is formaldehyde dehydrogenase) | Potency, µM (top dose mostly 57.7 µM), most hits filed as inhibitors; active = well fitted inhibition curve with a large enough effect; inconclusive = small, poorly fitted or top-dose-only effect; inactive = no such curve, though single readings can be large or run the other way; note: potency is the fitted concentration of half-maximal effect; 0% is about no effect; nearly all actives have a fitted effect of over 70% in size
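Inhibition is measured as reduced NADH fluorescence generation from FDH coupling to formaldehyde release. Truncated KDM5BΔAP at 200 nM final acts on H3K4me3 peptide (12.5 µM in substrate mix) in pH 7.5 HEPES buffer with Tween-20, 30 min, room temperature.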
IP6K1 inh – inhibitors of human IP6K1. 140,000 tested, 0.81% active. activity change, % (series mostly up to about 58 µM). IP6K1 kinase, ADP-Glo luminescence, 2 h; stronger effect = lower value. Q92551; in the data active = activity change below about -25%; note: % is set by controls: 0 for no effect and ±100 for the full control effect
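ADP-Glo luminescence measures ADP made by human IP6K1 during a 2 h RT reaction with ATP/IP6 (mix at 1.3 mM/130 uM); top library doses 57.5 and 19.1 uM final.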
* = called active by the depositor; i = inactive; u = inconclusive; x = no result given.

SMILES	KDM5B inh	IP6K1 inh
Cc1nc(-c2ccccc2)cc([C@H]2CN3CC[C@H]2C[C@@H]3CNC(=O)C(C)(C)C)n1	i	6
CC(C)NC(=O)OC[C@H]1C[C@@H]2CCN1C[C@@H]2c1cc(C2CCCC2)nc(-c2ccncc2)n1	u	-1
COCC(=O)NC[C@H]1C[C@@H]2CCN1C[C@@H]2c1cc(-c2ccccc2Br)nc(C)n1	i	-4
CN(C)Cc1ccccc1-c1ccc2n(c1=O)C[C@H]1C[C@@H]2CN(C(=O)C2CCCCC2)C1	35µM*	1
O=C1NCCCCCCN(Cc2cccnc2)[C@H]2CCC[C@@H]12	7.9µM*	9
O=c1c(C2CCCCC2)ccc2n1C[C@H]1C[C@@H]2CN(S(=O)(=O)c2ccccc2)C1	32µM*	-6
COc1ccccc1-c1cc([C@H]2CN3CC[C@H]2C[C@@H]3COC(=O)Nc2ccccc2)nc(C)n1	u	9
COc1ccccc1-c1cc([C@H]2CN3CC[C@H]2C[C@@H]3CNS(=O)(=O)c2ccc(NC(C)=O)cc2)nc(C)n1	32µM*	-3
Cc1nc(-c2cccs2)cc([C@H]2CN3CC[C@H]2C[C@@H]3CNC(=O)c2ccccc2)n1	i	17
CCOC(=O)[C@H]1CN(C(=O)c2ccc(OC)c(OC)c2)[C@]2(C)C(=O)N(CC3CC3)c3ccccc3[C@H]12	x	-1
CCOC(=O)[C@H]1CN(C(=O)NC2CCCC2)[C@]2(C)C(=O)N(CC3CC3)c3ccccc3[C@H]12	x	-17
Cc1cccn2c(CC(=O)N3CCN(C)[C@@H]4CS(=O)(=O)C[C@@H]43)cnc12	28µM*	9
CC(=O)Nc1ccc(S(=O)(=O)NC[C@H]2C[C@@H]3CCN2C[C@@H]3c2cc(-c3ccccc3Br)nc(C)n2)cc1	i	8
COc1ncc(-c2cnc3[nH]cc(CC(=O)N4CCN(C)CC4)c3c2)cn1	i	12
COc1cc2c(cc1OC1CCCC1)NC(=O)C21CCN(C(=O)c2cccc(C#N)c2)CC1	i	-4
COCCNC(=O)[C@H]1CN2CCC1C[C@@H]2Cn1cc(-c2ccc(OC)cc2)nn1 (stereo partly drawn)	i	6
CNc1ccc(OC2CCNCC2)nc1	28µM*	18
COc1cc2c(cc1Oc1ccccc1)NC(=O)C21CCN(c2ncccn2)CC1	u	-14
COc1cc2c(cc1Oc1ccccc1)NC(=O)C21CCN(Cc2cccc(O)c2)CC1	i	-15
CCCNC(=O)OC[C@H]1C[C@@H]2CCN1C[C@@H]2c1cc(-c2ccccc2OC)nn1C	i	-6
CCCNC(=O)OC[C@H]1C[C@@H]2CCN1C[C@@H]2c1cc(-c2ccccc2OC)nc(C)n1	35µM*	4
O=C(c1ccncc1)N1C[C@@H]2C[C@H](C1)c1ccc(-c3cccc(C(F)(F)F)c3)c(=O)n1C2	28µM*	11
CCOC(=O)[C@H]1CN(C(=O)c2cc(C)oc2C)[C@]2(C)C(=O)N(CCOC)c3ccccc3[C@H]12	x	14
CC(C)(C)CC(=O)N1C[C@@H]2C[C@H](C1)c1ccc(NC(=O)Nc3cccc(F)c3)c(=O)n1C2	28µM*	-14
CCN1CCCN(C(=O)Cc2ccccc2)CC12CCOCC2	x	-1
SMILES	KDM5B inh	IP6K1 inh
O=C(NC1CCCCC1)[C@H]1CN2CC[C@H]1C[C@@H]2Cn1cc(CCO)nn1	i	15
COc1ccc(NC(=O)N2C[C@@H]3C[C@H](C2)c2c(NC(=O)CSC)ccc(=O)n2C3)cc1	i	6
COCCN1CCN(C(=O)C2C(C)(C)C2(C)C)[C@H]2CS(=O)(=O)C[C@H]21	i	10
Cc1nc(-c2ccco2)cc([C@H]2CN3CC[C@H]2C[C@@H]3CNS(C)(=O)=O)n1	u	0
Cc1nc(-c2ccccc2Br)cc([C@H]2CN3CC[C@H]2C[C@@H]3CNC(=O)CSCC(=O)O)n1	25µM*	17
CCCn1c(C)cnc1CCNC(=O)c1nn(C)c2ccccc12	25µM*	-6
Cc1nc(-c2ccc(C(F)(F)F)cc2)cc([C@H]2CN3CC[C@H]2C[C@@H]3CNC(=O)CCC(=O)O)n1	i	5
C#CCN1C(=O)[C@@H]2[C@H](c3ccccc31)[C@@H](C(=O)OCC)[C@@H](c1ccccc1)N2C(=O)C(=O)OCC	x	-2
Cc1nc(-c2ccco2)cc([C@H]2CN3CC[C@H]2C[C@@H]3CNC(=O)C(C)(C)C)n1	u	-6
COc1ccc(N2CC3CCC(C2)N3CC(F)(F)F)cn1	56µM*	-6
CCOC(=O)[C@H]1CN(C(=O)OCc2ccccc2)[C@]2(C)C(=O)N(CC3CC3)c3ccccc3[C@H]12	x	-1
COc1cc2c(cc1Oc1ccccc1)NC(=O)C21CCN(c2ncc(C(C)C)cn2)CC1	28µM*	-11
CCOC(=O)[C@H]1CN(C(=O)c2ccc(F)cc2)[C@]2(C)C(=O)N(CCOC)c3ccccc3[C@H]12	x	19
Cc1nc(-c2cccs2)cc([C@H]2CN3CC[C@H]2C[C@@H]3CNC(=O)C2CCC2)n1	u	12
Cc1ccccc1S(=O)(=O)N1[C@H]2CC[C@@H]1c1cnc(-c3ccccc3)nc1C2	i	20
Cc1cc(CN2CCC3CC(=O)NCCC3C2)cc(C)n1 (stereo not drawn)	u	-18
CCn1cc(CN2CCN(C(=O)Cc3c(C)noc3C)CC2)ccc1=O	11µM*	3
Cc1nc(-c2ccccc2)cc([C@H]2CN3CC[C@H]2C[C@@H]3CNC(=O)c2ccco2)n1	u	2
CCCS(=O)(=O)Nc1ccc(=O)n2c1[C@@H]1C[C@@H](CN(C(=O)Nc3ccc(OC)cc3)C1)C2	28µM*	1
Cc1nonc1CC(=O)N1C[C@H](O)[C@@H](N2CCC(O)CC2)C1	u	14
Cc1ncc2c(n1)C[C@@H]1CC[C@H]2N1S(=O)(=O)c1c(C)noc1C	i	2
CNc1ccc2oc(C[C@H]3O[C@@]4(CC[C@H]3C)O[C@H](C(C)C(=O)c3ccc[nH]3)[C@H](C)C[C@H]4C)nc2c1C(=O)O (stereo partly drawn)	x	7
Cn1cc(-c2cnc3[nH]cc(CC(=O)N4CCN(Cc5ccccc5)CC4)c3c2)cn1	28µM*	-4
CCOC(=O)CN1C(=O)[C@@H]2[C@H](c3ccccc31)[C@@H](C(=O)OCC)[C@@H](c1ccccc1)N2C(=O)C1CC1	x	-3
Cc1nnc2n1CCC(NC(=O)c1nn(C)c3ccccc13)CC2 (stereo not drawn)	u	11
SMILES	KDM5B inh	IP6K1 inh
CN1CCN(C(=O)Cc2ccc(Cl)cc2Cl)CC1	i	x
COc1ccc([N+](=O)[O-])c(N2CC3CCC(C2)N3CC(F)(F)F)n1	i	5
CCn1cc(CN2CCN(C(=O)Cc3cccs3)CC2)ccc1=O	13µM*	1
Cc1nc(-c2ccco2)cc([C@H]2CN3CC[C@H]2C[C@@H]3CNC2CCOCC2)n1	22µM*	4
COc1ccccc1-c1cc([C@H]2CN3CC[C@H]2C[C@@H]3COC(=O)NC(C)C)nc(C)n1	40µM*	4
O=C(NC1CCCCC1)OC[C@H]1C[C@@H]2CCN1C[C@@H]2c1cc(C2CCCC2)nc(-c2ccncc2)n1	u	10
CCN1Cc2ccccc2NC(=O)C12CCNC2 (stereo not drawn)	56µM*	-9
CCCCCC(=O)N1C[C@H](C(=O)OCC)[C@H]2c3ccccc3N(CC3CC3)C(=O)[C@]21C	x	-15
COc1ccccc1NC(=O)N1C[C@@H]2C[C@H](C1)c1c(C3CCCCC3)ccc(=O)n1C2	i	-4
COc1ccccc1NC(=O)Nc1ccc2n(c1=O)C[C@H]1C[C@@H]2CN(C2CCOCC2)C1	16µM*	4
